Assay results from PubChem BioAssay (EPA / NIEHS).
Active and inactive are the calls of the source. Rule for the calls: active = hit-call score of the fitted dose curve at least 0.9, where 1 is the maximum; inactive = score below 0.9.

Key:
Conditions in all cases: mRNA level, 48 h; actives raise or lower the signal
[1] = read-out: CFLAR gene, CFLAR (gene 8837); assay: LTEA_HepaRG_CFLAR: Life Technologies and Expression Analysis (LTEA) Assay for CFLAR gene using HepaRG (AID 2283455)
Procedure, shortened: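 Differentiated HepaRG cells in serum-free induction medium were exposed 48 h in duplicate to eight half-log concentrations up to 100 uM in 0.5% DMSO; mRNA measured by TaqMan qRT-PCR, normalized to ACTB, GAPDH, POLR2A; bidirectional fitting versus DMSO.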

[2] = read-out: Forkhead box O1 (FOXO1), FOXO1 (gene 2308); assay: LTEA_HepaRG_FOXO1: Life Technologies and Expression Analysis (LTEA) Assay for Forkhead box O1 (FOXO1) using HepaRG (AID 2283456)
Procedure, shortened: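 Differentiated HepaRG cells, in serum-free induction medium with 0.5% DMSO, exposed 48 h in duplicate to 8-point half-log series from 100 uM. FOXO1 mRNA measured by TaqMan qRT-PCR, normalized to ACTB, GAPDH, POLR2A; bidirectional fit versus DMSO.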

[3] = read-out: growth arrest and DNA damage 45 (GADD45A), GADD45A (gene 1647); assay: LTEA_HepaRG_GADD45A: Life Technologies and Expression Analysis (LTEA) Assay for growth arrest and DNA damage 45 (GADD45A) using HepaRG (AID 2283458)
Procedure, shortened: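 Differentiated HepaRG cells were exposed in duplicate for 48 h in serum-free induction medium to 8-point half-log concentrations up to 100 uM in 0.5% DMSO. GADD45A mRNA was measured by TaqMan qRT-PCR, normalized to ACTB, GAPDH and POLR2A, with bidirectional fitting versus DMSO.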

[4] = read-out: Forkhead box O3 (FOXO3), FOXO3 (gene 2309); assay: LTEA_HepaRG_FOXO3: Life Technologies and Expression Analysis (LTEA) Assay for Forkhead box O3 (FOXO3) using HepaRG (AID 2283459)
Procedure, shortened: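 Differentiated human HepaRG cells, 48 h post-plating, exposed in duplicate for 48 h in serum-free induction medium; 8-point half-log series from 100 uM in 0.5% DMSO. FOXO3 mRNA by TaqMan qRT-PCR, normalized to ACTB/GAPDH/POLR2A; bidirectional fit versus DMSO.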

[5] = read-out: ABC Transporter (ABCB1), ABCB1 (gene 5243); assay: LTEA_HepaRG_ABCB1: Life Technologies and Expression Analysis (LTEA) Assay for ABC Transporter (ABCB1) using HepaRG (AID 2283460)
Procedure, shortened: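 HepaRG cells exposed in duplicate for 48 h in serum-free induction medium to eight half-log concentrations up to 100 uM in 0.5% DMSO. ABCB1 mRNA quantified by qRT-PCR, normalised to ACTB, GAPDH and POLR2A; fitted bidirectionally versus DMSO.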

[6] = read-out: growth arrest and DNA damage 45 (GADD45B), GADD45B (gene 4616); assay: LTEA_HepaRG_GADD45B: Life Technologies and Expression Analysis (LTEA) Assay for growth arrest and DNA damage 45 (GADD45B) using HepaRG (AID 2283461)
Procedure, shortened: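 Human HepaRG monolayers receive chemicals for 48 h at eight half-log concentrations, highest 100 uM, in 0.5% DMSO. Expression is measured by TaqMan qRT-PCR and normalized to ACTB, GAPDH and POLR2A.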

[7] = read-out: ABC Transporter (ABCC3), ABCC3 (gene 8714); assay: LTEA_HepaRG_ABCC3: Life Technologies and Expression Analysis (LTEA) Assay for ABC Transporter (ABCC3) using HepaRG (AID 2283462)
Procedure, shortened: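 Transcriptional change of ABCC3 in HepaRG after 48 h treatment, determined by qRT-PCR normalized to endogenous controls. Concentrations spanned eight half-log steps to 100 uM in 0.5% DMSO.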

[8] = read-out: ABC Transporter (ABCC2), ABCC2 (gene 1244); assay: LTEA_HepaRG_ABCC2: Life Technologies and Expression Analysis (LTEA) Assay for ABC Transporter (ABCC2) using HepaRG (AID 2283464)
Procedure, shortened: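 After plating and 48 h culture, HepaRG medium is replaced with serum-free induction medium and chemicals are added (8 concentrations, max 100 uM, 0.5% DMSO) for 48 h. Total RNA then undergoes qRT-PCR for ABCC2 with housekeeping normalization.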

[9] = read-out: Peroxisomal acyl-coenzyme A oxidase 1 (ACOX1) gene, ACOX1 (gene 51); assay: LTEA_HepaRG_ACOX1: Life Technologies and Expression Analysis (LTEA) Assay for Peroxisomal acyl-coenzyme A oxidase 1 (ACOX1) gene using HepaRG (AID 2283467)
Procedure, shortened: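 HepaRG cells, plated 48 h then switched to serum-free induction medium, were exposed in duplicate for 48 h to 8-point half-log concentrations up to 100 uM in 0.5% DMSO. ACOX1 mRNA was measured by qRT-PCR, normalized to ACTB/GAPDH/POLR2A, and fitted bidirectionally versus DMSO.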

[10] = read-out: Alkaline Phosphatase, Placental (ALPP) gene, ALPP (gene 250); assay: LTEA_HepaRG_ALPP: Life Technologies and Expression Analysis (LTEA) Assay for Alkaline Phosphatase, Placental (ALPP) gene using HepaRG (AID 2283468)
Procedure, shortened: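 Using human liver HepaRG cells, chemicals are tested in duplicate over 48 h at half-log concentrations topping at 100 uM; phenobarbital 1 mM serves as induction control. ALPP mRNA change by qRT-PCR, bidirectional fit against vehicle.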

[11] = read-out: Bcl-2 (BAD) gene, BAD (gene 572); assay: LTEA_HepaRG_BAD: Life Technologies and Expression Analysis (LTEA) Assay for Bcl-2 (BAD) gene using HepaRG (AID 2283469)
Procedure, shortened: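 Differentiated HepaRG cells were exposed in duplicate in 0.5% DMSO for 48 h to eight-point half-log concentrations up to 100 uM. BAD mRNA was measured by Fluidigm TaqMan qRT-PCR, normalized to ACTB, GAPDH and POLR2A, and fitted bidirectionally against DMSO.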

[12] = read-out: Alpha-fetoprotein (AFP) gene, AFP (gene 174); assay: LTEA_HepaRG_AFP: Life Technologies and Expression Analysis (LTEA) Assay for Alpha-fetoprotein (AFP) gene using HepaRG (AID 2283472)
Procedure, shortened: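 Human HepaRG cells plated 48 h, then switched to serum-free induction medium and exposed in duplicate for 48 h to 8-point half-log series from 100 uM in 0.5% DMSO. AFP mRNA by qRT-PCR, normalized to ACTB, GAPDH, POLR2A; bidirectional fit versus DMSO.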

[13] = read-out: BCL2L11 (gene 10018); assay: LTEA_HepaRG_BCL2L11: Life Technologies and Expression Analysis (LTEA) Assay for Bcl-2 (BCL2L11) gene using HepaRG (AID 2283473)
Procedure, shortened: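 Human hepatic HepaRG cultures are treated 48 h with test chemicals (maximum 100 uM, 0.5% DMSO vehicle). Expression of BCL2L11 is measured by qRT-PCR against ACTB, GAPDH and POLR2A, with activity in either direction scored relative to vehicle.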

[14] = read-out: Apolipoprotein A-V (APOA5) gene, APOA5 (gene 116519); assay: LTEA_HepaRG_APOA5: Life Technologies and Expression Analysis (LTEA) Assay for Apolipoprotein A-V (APOA5) gene using HepaRG (AID 2283474)
Procedure, shortened: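 Concentration-response of APOA5 expression in HepaRG: eight half-log doses to 100 uM, 48 h, qRT-PCR normalized to ACTB/GAPDH/POLR2A, bidirectional fitting with 0.5% DMSO as baseline.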

[15] = read-out: ATP-citrate lyase (ACLY), ACLY (gene 47); assay: LTEA_HepaRG_ACLY: Life Technologies and Expression Analysis (LTEA) Assay for ATP-citrate lyase (ACLY) using HepaRG (AID 2283466)
Procedure, shortened: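 Differentiated HepaRG cells exposed 48 h in serum-free induction medium to eight half-log concentrations up to 100 uM in 0.5% DMSO, duplicates. Transcript measured by Fluidigm TaqMan qRT-PCR, normalized to ACTB, GAPDH, POLR2A; bidirectional fit versus DMSO.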

[16] = read-out: adenosine kinase (ADK) gene, ADK (gene 132); assay: LTEA_HepaRG_ADK: Life Technologies and Expression Analysis (LTEA) Assay for adenosine kinase (ADK) gene using HepaRG (AID 2283471)
Procedure, shortened: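 Read-out is ADK transcript level measured by qRT-PCR and normalised to three housekeeping genes. Cells are human HepaRG, dosed for 48 h at up to 100 uM in 0.5% DMSO. Gain or loss of signal is fitted against DMSO controls.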

[17] = read-out: Broad substrate specificity ATP-binding cassette transporter ABCG2 (Homo sapiens) (UniProt Q9UNQ0); assay: LTEA_HepaRG_ABCG2: Life Technologies and Expression Analysis (LTEA) Assay for ABC Transporter (ABCG2) using HepaRG (AID 2283465)
Procedure, shortened: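 Differentiated HepaRG cells were exposed for 48 h in serum-free induction medium to 8 half-log concentrations, top 100 uM, in 0.5% DMSO. ABCG2 mRNA was measured by qRT-PCR, normalized to ACTB, GAPDH and POLR2A, with bidirectional fitting versus DMSO.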

[18] = read-out: Bcl-2 (BAX) gene, BAX (gene 581); assay: LTEA_HepaRG_BAX: Life Technologies and Expression Analysis (LTEA) Assay for Bcl-2 (BAX) gene using HepaRG (AID 2283470)
Procedure, shortened: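 Differentiated human HepaRG cells, plated 48 h then switched to serum-free induction medium, were exposed 48 h to 8 half-log concentrations up to 100 uM in 0.5% DMSO; BAX mRNA measured by qRT-PCR, normalized to ACTB, GAPDH, POLR2A.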

[19] = read-out: ABC Transporter (ABCB11), ABCB11 (gene 8647); assay: LTEA_HepaRG_ABCB11: Life Technologies and Expression Analysis (LTEA) Assay for ABC Transporter (ABCB11) using HepaRG (AID 2283463)
Procedure, shortened: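 Differentiated human HepaRG cells in serum-free induction medium, dosed in duplicate for 48 h. Eight-point half-log series from 100 uM in 0.5% DMSO; ABCB11 mRNA by qRT-PCR, normalized to ACTB, GAPDH, POLR2A, fitted bidirectionally versus DMSO.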

Measured: AC50

Sequence of Broad substrate specificity ATP-binding cassette transporter ABCG2 (Homo sapiens) (Q9UNQ0 whole entry, looked up): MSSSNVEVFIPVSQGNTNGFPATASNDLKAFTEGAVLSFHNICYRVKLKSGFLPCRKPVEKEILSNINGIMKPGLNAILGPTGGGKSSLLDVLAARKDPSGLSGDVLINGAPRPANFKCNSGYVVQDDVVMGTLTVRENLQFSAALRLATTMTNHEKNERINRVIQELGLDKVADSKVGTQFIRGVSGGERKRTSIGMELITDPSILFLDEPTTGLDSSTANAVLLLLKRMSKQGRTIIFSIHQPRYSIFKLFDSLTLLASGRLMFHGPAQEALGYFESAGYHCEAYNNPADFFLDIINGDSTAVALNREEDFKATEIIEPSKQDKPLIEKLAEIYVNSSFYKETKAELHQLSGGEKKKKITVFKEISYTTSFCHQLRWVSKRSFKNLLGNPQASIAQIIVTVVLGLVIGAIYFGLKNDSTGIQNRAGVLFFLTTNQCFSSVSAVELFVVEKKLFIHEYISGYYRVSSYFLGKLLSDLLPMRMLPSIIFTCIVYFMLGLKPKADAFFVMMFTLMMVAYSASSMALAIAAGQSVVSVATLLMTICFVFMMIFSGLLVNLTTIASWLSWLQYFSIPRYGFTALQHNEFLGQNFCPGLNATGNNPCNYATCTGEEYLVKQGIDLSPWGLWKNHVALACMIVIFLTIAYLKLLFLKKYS

Cc1cccc([N+](=O)[O-])c1
not listed: [15] | [16] | [17] | [18] | [19]
inactive: all other assays above

O=C(O)C(F)(F)C(F)(F)C(F)(F)C(F)(F)C(F)(F)C(F)(F)C(F)(F)C(F)(F)C(F)(F)F
inactive: [4] | [11]
active: [1] 89.5 µM | [2] 81.6 µM | [3] 85.5 µM | [5] 85.1 µM | [7] 88.5 µM | [8] 94.8 µM | [15] 76.5 µM | [9] 78.4 µM | [10] 68.1 µM | [16] 81.1 µM | [12] 23 µM | [13] 12.1 µM | [14] 30.8 µM

CCC(C)(c1ccc(O)cc1)c1ccc(O)cc1
active: [1] 71.4 µM | [12] 50 µM
not listed: [15] | [16] | [18] | [19]
inactive: all other assays above

C[C@]12CCC(=O)C=C1CC[C@@H]1[C@@H]2CC[C@]2(C)C(=O)CC[C@@H]12
active: [3] 50 µM | [5] 17.1 µM | [8] 50 µM | [10] 29.8 µM | [12] 50 µM | [14] 50 µM
not listed: [6] | [15] | [16] | [17] | [19]
inactive: all other assays above

Cc1cccc(C)c1N
not listed: [11] | [15] | [16] | [19]
inactive: all other assays above

Oc1ccc(C(c2ccc(O)cc2)(C(F)(F)F)C(F)(F)F)cc1
active: [1] 91.3 µM | [2] 81 µM | [19] 86.6 µM | [9] 83.8 µM | [10] 83 µM | [13] 78.9 µM
not listed: [11] | [16] | [18]
inactive: all other assays above

CO/C=C(/C(=O)OC)c1ccccc1COc1cccc(C(F)(F)F)n1
active: [1] 18.8 µM | [2] 7.38 µM | [3] 9.39 µM | [6] 24.7 µM | [7] 1.91 µM | [19] 5.64 µM | [8] 28 µM | [17] 3.03 µM | [9] 5.3 µM | [10] 5.39 µM | [18] 9.44 µM | [12] 4.93 µM | [13] 6.53 µM | [14] 9.59 µM
inactive: [4] | [15] | [16]

Oc1c(Cl)c(Cl)c(Cl)c(Cl)c1Cl
active: [1] 2.17 µM | [2] 6.85 µM | [3] 6 µM | [4] 1.64 µM | [5] 2.1 µM | [7] 2.09 µM | [8] 2.03 µM | [9] 3.29 µM | [10] 5.48 µM | [12] 3.19 µM | [13] 6.24 µM | [14] 3.95 µM
